About 2,000 (36%) of roughly 5,500 compounds were called active. Inconclusive results (about 18%) are left out. No stated cut-off is given here; in the data, active means normalized growth mostly below about 0.91 (no sharp cut-off); inconclusive means no clear call, values can overlap the other calls; inactive means mostly above about 0.92. The list shows a part of the results.
Assay: chemical genetic growth profiling, strain panel (AID 1159580);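 further: tested at 20 µM; growth read once vehicle control cultures reached saturation at 30 °C; 1 = growth at the plate median or of vehicle wells; lower values mean less growth of the strain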
Conditions: growth OD

Measured: normalized growth

NCC1CCC(C(=O)O)CC1 (stereo not drawn)
inactive: S. cerevisiae deletion strains, locus YKL009W, strain mrt4, hits give low values 0.97 | S. cerevisiae deletion strains, locus YKL068W, hits give low values 0.984 | S. cerevisiae deletion strains, locus YKL085W, strain MDH1 (second series), hits give low values 0.985 | S. cerevisiae deletion strains, locus YKL085W, strain MDH1, hits give low values 0.985 | S. cerevisiae deletion strains, locus YKL160W, strain elf1, hits give low values 0.997 | S. cerevisiae deletion strains, locus YKL190W, strain CNB1, hits give low values 0.995 | S. cerevisiae deletion strains, locus YKR001C, strain vps1, hits give low values 1.01 | S. cerevisiae deletion strains, locus YKR026C, strain gcn3, hits give low values 0.993 | S. cerevisiae deletion strains, locus YKR091W, strain srl3, hits give low values 0.997 | S. cerevisiae deletion strains, locus YLL001W, strain dnm1, hits give low values 0.998 | S. cerevisiae deletion strains, locus YLL026W, hits give low values 0.996 | S. cerevisiae deletion strains, locus YLL041C, strain sdh2, hits give low values 0.996 | S. cerevisiae deletion strains, locus YLR027C, strain aat2, hits give low values 0.989 | S. cerevisiae deletion strains, locus YLR039C, strain RIC1, hits give low values 0.975 | S. cerevisiae deletion strains, locus YLR058C, strain SHM2, hits give low values 1 | S. cerevisiae deletion strains, locus YLR102C, strain apc9, hits give low values 0.989 | S. cerevisiae deletion strains, locus YLR113W, strain HOG1, hits give low values 1 | S. cerevisiae deletion strains, locus YLR221C, strain rsa3, hits give low values 0.984 | S. cerevisiae deletion strains, locus YLR258W, strain gsy2, hits give low values 0.999 | S. cerevisiae deletion strains, locus YLR262C, strain YPT6 (second series), hits give low values 0.984 | S. cerevisiae deletion strains, locus YLR262C, strain YPT6, hits give low values 0.953 | S. cerevisiae deletion strains, locus YLR268W, strain sec22, hits give low values 0.991 | S. cerevisiae deletion strains, locus YLR320W, strain mms22, hits give low values 0.992 | S. cerevisiae deletion strains, locus YLR330W, strain CHS5, hits give low values 0.991 | S. cerevisiae deletion strains, locus YLR342W, strain FKS1 (second series), hits give low values 0.986 | S. cerevisiae deletion strains, locus YLR342W, strain FKS1, hits give low values 0.998 | S. cerevisiae deletion strains, locus YLR357W, strain rsc2, hits give low values 0.996 | S. cerevisiae deletion strains, locus YLR370C, strain arc18, hits give low values 0.996 | S. cerevisiae deletion strains, locus YLR371W, strain rom2, hits give low values 1 | S. cerevisiae deletion strains, locus YLR384C, strain iki3, hits give low values 0.999 | S. cerevisiae deletion strains, locus YLR418C, strain cdc73, hits give low values 0.97 | S. cerevisiae deletion strains, locus YML016C, strain PPZ1, hits give low values 0.999 | S. cerevisiae deletion strains, locus YML032C, strain rad52, hits give low values 1.01 | S. cerevisiae deletion strains, locus YML120C, strain ndi1, hits give low values 0.974 | S. cerevisiae deletion strains, locus YML124C, strain tub3, hits give low values 0.998 | S. cerevisiae deletion strains, locus YMR058W, strain fet3, hits give low values 0.988 | S. cerevisiae deletion strains, locus YMR078C, strain ctf18, hits give low values 0.98 | S. cerevisiae deletion strains, locus YMR125W, strain sto1, hits give low values 0.999 | S. cerevisiae deletion strains, locus YMR129W, hits give low values 0.999 | S. cerevisiae deletion strains, locus YMR205C, strain PFK2, hits give low values 0.989 | S. cerevisiae deletion strains, locus YMR223W, strain ubp8, hits give low values 0.987 | S. cerevisiae deletion strains, locus YMR231W, strain pep5, hits give low values 0.999 | S. cerevisiae deletion strains, locus YMR307W, strain GAS1, hits give low values 1.01 | S. cerevisiae deletion strains, locus YNL067W, strain RPL9B, hits give low values 1.03 | S. cerevisiae deletion strains, locus YNL071W, strain lat1, hits give low values 0.989 | S. cerevisiae deletion strains, locus YNL153C, strain GIM3, hits give low values 1.06 | S. cerevisiae deletion strains, locus YNL183C, strain NPR1, hits give low values 0.946 | S. cerevisiae deletion strains, locus YNL209W, strain ssb2, hits give low values 1.02 | S. cerevisiae deletion strains, locus YNL233W, strain BNI4, hits give low values 1.03 | S. cerevisiae deletion strains, locus YNL248C, strain rpa49, hits give low values 0.988 | S. cerevisiae deletion strains, locus YNL250W, strain rad50, hits give low values 0.979 | S. cerevisiae deletion strains, locus YNL271C, strain bni1, hits give low values 0.978 | S. cerevisiae deletion strains, locus YNL298W, strain CLA4, hits give low values 0.987 | S. cerevisiae deletion strains, locus YNL307C, strain MCK1, hits give low values 0.999 | S. cerevisiae deletion strains, locus YNL322C, strain KRE1 (second series), hits give low values 0.992 | S. cerevisiae deletion strains, locus YNL322C, strain KRE1, hits give low values 0.991 | S. cerevisiae deletion strains, locus YNR049C, strain mso1, hits give low values 0.991 | S. cerevisiae deletion strains, locus YNR052C, strain pop2, hits give low values 0.985 | S. cerevisiae deletion strains, locus YOL006C, strain TOP1, hits give low values 1.1 | S. cerevisiae deletion strains, locus YOL012C, strain htz1 0.934 | S. cerevisiae deletion strains, locus YOL147C, strain pex11, hits give low values 0.99 | S. cerevisiae deletion strains, locus YOR001W, strain rrp6, hits give low values 0.998 | S. cerevisiae deletion strains, locus YOR061W, strain CKA2, hits give low values 1 | S. cerevisiae deletion strains, locus YOR069W, strain VPS5, hits give low values 0.986 | S. cerevisiae deletion strains, locus YOR070C, strain gyp1, hits give low values 0.993 | S. cerevisiae deletion strains, locus YOR080W, strain dia2, hits give low values 0.987 | S. cerevisiae deletion strains, locus YOR083W, strain WHI5, hits give low values 1 | S. cerevisiae deletion strains, locus YOR106W, strain vam3, hits give low values 1.01 | S. cerevisiae deletion strains, locus YOR136W, strain idh2, hits give low values 0.991 | S. cerevisiae deletion strains, locus YOR144C, strain elg1, hits give low values 1 | S. cerevisiae deletion strains, locus YOR184W, strain ser1, hits give low values 0.981 | S. cerevisiae deletion strains, locus YOR231W, strain MKK1, hits give low values 1.05 | S. cerevisiae deletion strains, locus YOR265W, strain rbl2, hits give low values 0.994 | S. cerevisiae deletion strains, locus YOR270C, strain vph1, hits give low values 0.987 | S. cerevisiae deletion strains, locus YOR290C, strain snf2, hits give low values 1.01 | S. cerevisiae deletion strains, locus YOR316C, strain cot1, hits give low values 0.992 | S. cerevisiae deletion strains, locus YPL051W, strain arl3, hits give low values 0.993 | S. cerevisiae deletion strains, locus YPL078C, strain atp4, hits give low values 0.993 | S. cerevisiae deletion strains, locus YPL106C, strain sse1, hits give low values 0.967 | S. cerevisiae deletion strains, locus YPL240C, strain hsp82, hits give low values 0.989 | S. cerevisiae deletion strains, locus YPL241C, strain CIN2, hits give low values 0.996 | S. cerevisiae deletion strains, locus YPL256C, strain CLN2, hits give low values 1.02 | S. cerevisiae deletion strains, locus YPR119W, strain clb2, hits give low values 0.994 | S. cerevisiae deletion strains, locus YPR141C, strain kar3, hits give low values 0.998 | S. cerevisiae deletion strains, locus YPR163C, strain tif3, hits give low values 0.992 | S. cerevisiae deletion strains, locus YPR167C, strain met16, hits give low values 0.989 | S. cerevisiae deletion strains, strain wtn01, hits give low values 0.979 | S. cerevisiae strains, strain wild type, hits give low values 0.995

Source: PubChem BioAssay AID1159580 (chemical genetic matrix, 2015)
